TDP1 cell CPT: qHTS for Inhibitors of human tyrosyl-DNA phosphodiesterase 1 (TDP1): qHTS in cells in presence of CPT. Potency, µM (top dose mostly 46.2 µM), for the others: at the top dose activity change, negative = growth inhibition, actives largely listed as inhibitors. actives 12% (n = 420,000). AID 686979, 2013. chicken DT40 Tdp1-/-;hTDP1 cells + 20 nM CPT, ATP luminescence, 48 h; further: potency means the concentration at half of the fitted maximal effect; nearly all actives have a fitted effect of over 55% in size
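Cell growth measured by CellTiter-Glo luminescence after a minimum 48 h, 37 C compound exposure with 20 nM CPT in Tdp1-knockout DT40 cells stably expressing hTDP1, seeded 400/well; qHTS titration format.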
IL-1B inflam inh: qHTS for Inhibitors of Inflammasome Signaling: IL-1-beta AlphaLISA Primary Screen. THP-1 LPS/ATP IL-1B secretion, AlphaLISA, 16 h; stronger effect = lower value. actives 4.7% (n = 360,000). activity change, % at 57.5 µM; in the data active means activity change below about -50%; inconclusive means mostly about -30% to -49%
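Secreted IL-1B measured by AlphaLISA bead assay after 16 h compound exposure of THP-1 cells; compounds (final up to 57.5 uM) added 1 h before LPS (250 ng/mL) and ATP (1.25 mM) stimulation; lower signal means less secretion.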
HT1080NT lethal: qHTS for induction of synthetic lethality in tumor cells producing 2HG: qHTS for the HT-1080-NT fibrosarcoma cell line | HT-1080-NT fibrosarcoma viability, CellTiter-Glo ATP luminescence, 48 h | actives 1.6% (n = 360,000) | Potency, µM (doses to about 46.1 µM), for inactives: at the highest dose activity, negative = less viability, actives largely listed as cytotoxic;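 further: NT is the 2HG producing partner of a matched IDH1 knockdown line; potency means the concentration at half of the fitted maximal effect; 0% = DMSO-treated cells and -100% = media-only wells without cells; nearly all actives have a fitted effect of over 55% in size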
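A 48-hour cytotoxicity screen used HT-1080-NT cells plated 2 hours before compound delivery. ATP-based CellTiter-Glo luminescence measured viability, normalized to DMSO and no-cell controls.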
HT1080 IDH1KD tx: qHTS for induction of synthetic lethality in tumor cells producing 2HG: qHTS for the HT-1080-IDH1KD cell line; actives 2% (n = 360,000); AID 686971, 2013; Potency, µM (titrated, usually from 46.1 µM), without a hit: at the highest dose activity, negative = toxicity, actives largely listed as cytotoxic; HT-1080 IDH1 knockdown viability, ATP luminescence, 48 h;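 further: potency means the concentration at half of the fitted maximal effect; 0% = DMSO wells and -100% = cell-free medium wells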
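IDH1KD HT-1080 cells, 750/well, RPMI + 5% FBS; compound pinned after 2 h settling; 48 h, 37 °C; CellTiter-Glo luminescence; % activity normalised to DMSO and no-cell wells; curves fitted, classed by r2 and efficacy.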
TDP1 cell noCPT: qHTS for Inhibitors of human tyrosyl-DNA phosphodiesterase 1 (TDP1): qHTS in cells in absence of CPT; DT40 Tdp1-/- hTDP1 cells, no CPT, ATP luminescence, 48 h; Potency, µM (doses to about 46.2 µM), inactives show at the top dose activity change, negative = growth inhibition, hits mostly inhibitors; actives 15% (n = 420,000); further: potency means the concentration at half of the fitted maximal effect; nearly all actives have a fitted effect of over 55% in size
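Growth of hTDP1-complemented DT40 Tdp1-knockout cells is measured by ATP luminescence after at least 48 hr compound exposure at 37 °C, with DMSO substituting for the 20 nM CPT used in the parallel screen.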
Active calls of the source: *; ? = inconclusive; . = no result shown; ! = a repeat was not active; [ ] = dose if it differs, or a comment. In the library only some 19% were active in any assay of this set; here they are far more common. Unless noted, the call rests on the fitted dose curve; in most records, active means well fitted curve in the direction sought with a large enough effect; inconclusive means small, poorly fitted or top-dose-only effect, or another doubt; inactive means no such curve, though single readings can be large; an effect the other way counts as inactive or inconclusive. Unless noted, on the % scale 0 is the no-effect control and ±100 the full control effect.

SMILES | TDP1 cell CPT | IL-1B inflam inh | HT1080NT lethal | HT1080 IDH1KD tx | TDP1 cell noCPT
CCC1(c2ccccc2)NC(=O)N(CC(=O)N(C)Cc2c(F)cccc2Cl)C1=O (configuration not stated) | -9% | -11 | 0% | 10% | -12%
COc1cc2ncnc(NCc3ccc(F)cc3)c2cc1OC | -23% | 0 | -2% | -9% | ?
CCOc1ccc(N(CC(=O)NCCc2ccccc2)C(=O)CCC(=O)Nc2cc(C)ccn2)cc1 | ? | -9 | -4% | -1% | ?
CCc1cccc(NS(=O)(=O)c2ccc3c(c2)CC(C)N3C(=O)C2CC2)c1 (configuration not stated) | 6.5µM* | . | . | . | 3.7µM*
CC1Cc2ccccc2N1S(=O)(=O)c1cccs1 (configuration not stated) | 21µM* | 0 | 1% | -11% | 16µM*
O=C(Nc1ccccc1Cl)c1ccccc1Oc1ccc(C(F)(F)F)cc1[N+](=O)[O-] | 23µM* | 15 | ? | ? | 18µM*
CCn1c(C(=O)NCc2ccccc2Br)cc2oc3ccccc3c21 | 21µM* | . | -18% | ? | -93%
COC(=O)C1=C(C)N(Cc2ccccc2)C(=NCCc2ccccn2)N[C@H]1c1cccc(C(F)(F)F)c1 | 7.3µM* | -27 | -22% | -11% | 15µM*
O=C(Cc1cccc2ccccc12)N/N=C1\CCCc2ccccc21 | ? | 22 | -14% | -22% | 16µM*
CNCc1cc2ccc(C)cc2[nH]c1=O | 16µM* | 21 | 0% | -1% | ?
Cc1ccc(S(=O)(=O)Cc2ccc(C(=O)N3CCN(c4cccc(C)c4C)CC3)o2)cc1 | 1.8µM* | 66 | ? | 3.7µM* | 2.6µM*
Cc1ccc(C)c(NC(=O)CSc2nccn2-c2cccc(C)c2C)c1 | 18µM* | . | . | . | 21µM*
CCCOc1ccc(N2C(=O)CC(N(CCc3ccc(OC)c(OC)c3)C(=S)Nc3ccccc3)C2=O)cc1 (configuration not stated) | ? | 29 | -3% | 0% | ?
CCOC(=O)C1(Cc2ccc(OC)cc2)CCN(C(=O)CN2CCCCC2=O)CC1 | 5% | 16 | 9% | 12% | -16%
CCC(C)NC(=O)CN(c1cc(C)cc(C)c1)S(=O)(=O)c1c(C)[nH]c(=O)[nH]c1=O (configuration not stated) | -7% | 17 | 1% | -9% | 5%
COc1ccc(Cl)cc1NCCC(O)c1ccc(F)cc1 (configuration not stated) | 18µM* | -1 | 2% | 0% | 9.2µM*
Cc1ccccc1C(=O)N1CCC(C(=O)OCc2nc(N)nc(Nc3ccccc3)n2)CC1 | -5% | -22 | -4% | 12% | ?
COc1cccc(CN2CCCC(c3nc(C)ncc3-c3ccc(F)cc3)C2)c1OC (configuration not stated) | ? | . | . | . | 21µM*
O=C(NC1CCCC1)C1CCC(CNS(=O)(=O)c2cccs2)CC1 (configuration not stated) | -2% | 0 | 0% | 5% | -2%
COC(=O)c1nn(-c2ccccc2)c(Cl)c1/C=N/OCc1ccc(Cl)cc1Cl | 16µM* | -1 | 9% | -5% | 29µM*
O=C(CN1CCN(c2ccccc2O)CC1)Nc1ccccc1C(=O)NCCc1ccccc1 | 23µM* | -2 | 0% | -1% | 16µM*
COc1ccc(C2CC(C(F)(F)F)n3ncc(C(=O)Nc4cccc(O)c4)c3N2)cc1OC (configuration not stated) | -15% | -7 | 5% | -2% | ?
CCN(c1ccccc1)S(=O)(=O)c1ccc(OC)c(NC(=O)CNCCc2ccccc2)c1 | 26µM* | ? | ? | ? | 21µM*
CCC(C)NS(=O)(=O)c1ccc(NC(=O)CNCc2cccs2)cc1 (configuration not stated) | ? | 25 | -23% | -12% | ?
COc1cccc(NC2c3ccccc3C(=O)N2Cc2ccco2)c1 (configuration not stated) | 21µM* | 0 | -5% | -2% | 23µM*
SMILES | TDP1 cell CPT | IL-1B inflam inh | HT1080NT lethal | HT1080 IDH1KD tx | TDP1 cell noCPT
CCCCC1NC(=S)N(C2CCCCC2)C1=O (configuration not stated) | ? | 19 | -16% | -4% | ?
Cc1ccc(-c2[nH]ncc2CNCc2ccccc2)cc1 | 11µM* | . | . | . | 18µM*
Cc1ccc(C(=O)N2CCN(c3ccc(C(F)(F)F)cn3)CC2)cc1 | -28% | 0 | 1% | -3% | ?
Cc1ccc2c(c1)NC(c1cccnc1)=NC(c1ccc(F)cc1)=N2 | ? | . | . | . | 5.8µM*
Cc1cc(C)n2nc(C(=O)OC(C)C(=O)c3ccccc3)nc2n1 (configuration not stated) | 6% | 4 | -8% | -1% | 1%
Cc1sc(NC(=O)c2ccco2)c(C(c2cccnc2)N2CCN(CCO)CC2)c1C (configuration not stated) | -29% | -12 | -6% | 0% | 0%
OCC1(CCc2ccccc2)CCCN(CCCc2ccccc2)C1 (configuration not stated) | ? | -73* | -10% | ? | ?
COCCNC(=O)Cn1cc(C(=O)c2ccco2)c2ccccc21 | 18% | 8 | -2% | 0% | 1%
O=C(Nc1ccc(C(F)(F)F)cc1)N1CCN(c2ccnc3cc(Cl)ccc23)CC1 | 23µM* | -65* | ? | 29µM* | 16µM*
COc1ccc(C(=O)Nc2nnc(-c3ccccc3)o2)cc1OC | ? | -11 | -23% | -4%[9.24 µM] | 23µM*
COc1ccc(CN(C)[C@H]2C[C@H]3c4[nH]c5ccccc5c4CCN3C[C@H]2[C@H](C)O)cc1 | ? | -26 | -13% | -12% | 18µM*
CC(/C=N/n1c(-c2ccc(Cl)cc2)n[nH]c1=S)=C\c1ccco1 | ? | 3 | -1% | 13% | ?
Cn1c(=O)c2c(nc(N3CCCCC3)n2C)n(C)c1=O | -2% | 17 | 1% | 1% | 7%
CCN1C(=O)C(CC(=O)Nc2ccc(OC)cc2)N(CCc2ccc(OC)cc2)C1=S (configuration not stated) | ? | -86* | -26% | 1% | ?
c1ccc(Cn2nnnc2CN2CCOCC2)cc1 | 3% | 1 | 1% | -1% | 1%
O=C1C2C3C=CC(C4CC34)C2C(=O)N1/N=C/c1ccc(-c2ccc(Cl)cc2[N+](=O)[O-])o1 (configuration not stated) | ? | 0 | -21% | -3%[9.24 µM] | ?
O=C(Nc1nnc(C2CCCC2)s1)C1CCC1 | -16% | 11 | 9% | 6% | ?
Nc1c2c(nc3ccn(-c4ccccc4)c(=O)c13)CCCCC2 | -12% | -58* | 26% | 16% | ?
O=C(c1cccc(OC2CCN(Cc3ccc(F)cc3Cl)CC2)c1)N1CCCC1 | 21µM* | 14 | -12% | -3% | ?

Source: PubChem
